Assay outcomes as filed in PubChem.
In the library only some 2.9% were active in any assay of this set; here they are far more common.
DRV1 agonist – activates human resolvin D1 receptor GPR32; activation, % at 76.9 µM; CHO-K1 GPR32 beta-arrestin PathHunter luminescence, 90 min; zero percent set by DMSO-only wells; O75388; 48,000 tested, 2.5% active;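 active = activation of at least 60% and not above a set upper limit, about 1 call in 100 departs from these limits; inconclusive = activation of 40% to 60%, or above that upper limit; inactive = activation under 40%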; also: 0% is about no effect
Target sequence (O75388 whole entry, looked up): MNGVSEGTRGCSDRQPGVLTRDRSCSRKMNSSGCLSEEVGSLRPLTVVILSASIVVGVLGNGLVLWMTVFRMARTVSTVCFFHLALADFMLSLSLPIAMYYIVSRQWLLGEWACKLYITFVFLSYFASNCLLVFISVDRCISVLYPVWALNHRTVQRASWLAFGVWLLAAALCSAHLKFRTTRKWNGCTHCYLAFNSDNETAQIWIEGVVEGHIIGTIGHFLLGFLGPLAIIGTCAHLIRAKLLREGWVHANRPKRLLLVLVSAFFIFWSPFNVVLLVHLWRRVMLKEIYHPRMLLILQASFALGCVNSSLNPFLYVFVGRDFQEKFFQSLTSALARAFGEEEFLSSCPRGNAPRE
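CHO-K1 cells stably expressing ProLink-tagged GPR32 and Enzyme Activator-tagged beta-arrestin were seeded at 2,500 cells/well overnight, exposed to compounds for 90 min at 37 °C, then read by beta-Gal complementation chemiluminescence after 1 h detection reagent.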
p53null 32C kill – selectivity test: cytotoxicity in p53 null cells, permissive temperature. AID 903. 55,000 tested, 0.62% active. H1299-neo p53 null cells, ATP luminescence, 24 h, 32C. Potency, µM (top dose mostly 46.1 µM), inactives show top-dose activity change, negative = cytotoxicity, most hits filed as cytotoxic;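 also: potency is read from the fitted curve at half-maximal effect; 0% = DMSO only and -100% = full killing by 100 µM tamoxifen; nearly all actives have a fitted effect of over 55% in size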
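Cells lacking p53 (H1299-neo) are plated at 600 per well and allowed to settle overnight at 37C. Test compounds (up to 46 uM) are added and held 24 hours at 32C, then ATP is quantified by luminescence.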
p53null 39C tox – p53 null cell cytotoxicity, nonpermissive temperature; 55,000 tested, 0.97% active; AID 904; H1299 p53-null (neo) cells, 39C, ATPlite viability, 24 h; Potency, µM (doses to about 46.1 µM), without a hit: at the highest dose activity, negative = cell killing, hits mostly cytotoxic;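 also: potency is read from the fitted curve at half-maximal effect; 0% = DMSO only and -100% = full killing by 100 µM tamoxifen; nearly all actives have a fitted effect of over 50% in size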
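Cells seeded at 600/well, 37C overnight. Compound added (up to 46 uM), plates shifted to 39C for 24 hr. ATPlite added, luminescence read after 20 min at room temperature.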
FH mod – Identification of activators of human fumarate hydratase by quantitative high-throughput screening; FH coupled MDH/diaphorase resazurin fluorescence, 15 min; AID 1347055, 2019; 54,000 tested, 0.22% active; Potency, µM (doses to about 79.9 µM), without a hit: at the highest dose activity change, negative = inhibition, hits mostly inhibitors; also: potency is read from the fitted curve at half-maximal effect; % is scaled to controls: 0 for no effect and ±100 for the full control effect; the screen sought activators but most active calls are inhibition curves; nearly all actives have a fitted effect of over 45% in size
Active calls of the source: *; [ ] = another dose, or the depositor's remark. Unless noted, calls follow the shape of the dose curve; as a rule, active = well fitted curve in the direction sought with a large enough effect; inconclusive = small, poorly fitted or top-dose-only effect, or another doubt; inactive = no such curve, though single readings can be large; an effect the other way counts as inactive or inconclusive.

How did CCOc1ccc(CCNC(=O)c2ccc3[nH]c(C)c(C)c3c2)cc1 do in these assays?
DRV1 agonist: 72*; p53null 32C kill: -5%; p53null 39C tox: -2%; FH mod: inconclusive

What do the screens show for `O=C(CO)[C@@H](O)[C@H](O[C@@H]1O[C@H](CO)[C@H](O)[C@H](O)[C@H]1O)[C@H](O)CO`?
FH mod: -8%

How did COc1ccc(CCNc2oc(COc3cccc(C)c3)nc2C#N)cc1OC do in these assays?
DRV1 agonist: 111*; p53null 32C kill: 3%; p53null 39C tox: 49%; FH mod: inconclusive

How did Cc1cccc(S(=O)(=O)N2CCC[C@@H]2CCN2CCC(C)CC2)c1 do in these assays?
FH mod: 7%

How did CCCc1oc2ccc(NS(=O)(=O)c3ccc(OC)cc3)cc2c1C(=O)OCC do in these assays?
DRV1 agonist: -17; p53null 32C kill: 5%; p53null 39C tox: inconclusive; FH mod: inconclusive

Results for Cc1cc(OCC(=O)Nc2cnn(CCCC(=O)O)c2)ccc1Cl ?
DRV1 agonist: 82*; p53null 32C kill: 4%; p53null 39C tox: -25%; FH mod: -6%

How did COc1cccc(NC(=O)CSc2nnc(COc3ccc(Cl)cc3)o2)c1 do in these assays?
DRV1 agonist: 16; p53null 32C kill: -7%; p53null 39C tox: 8%

What do the screens show for `CCCCC(=O)N1CCN(c2nc3c(C)c(C)ccc3s2)CC1`?
DRV1 agonist: 69*; p53null 32C kill: -1%; p53null 39C tox: 4%; FH mod: -18%

Results for C[C@@H]1O[C@@H](O[C@H]2[C@H](O)[C@@H](O)[C@H](OC[C@H]3O[C@@H](OC(=O)[C@]45CCC(C)(C)C[C@H]4C4=CCC6[C@@]7(C)CC[C@H](O[C@@H]8OC[C@H](O)[C@H](O[C@@H]9O[C@H](CO)[C@@H](O)[C@H](O)[C@H]9O)[C@H]8O)[C@@](C)(CO)C7CC[C@@]6(C)[C@]4(C)CC5)[C@H](O)[C@@H](O)[C@@H]3O)O[C@@H]2CO)[C@H](O)[C@H](O)[C@H]1O (stereo partly specified) ?
FH mod: 5%[13.5 µM]

Results for COc1ccccc1NC(=O)CSc1nc(-c2ccccc2F)nc2cc(=O)[nH]n12 ?
DRV1 agonist: 1; p53null 32C kill: -3%; p53null 39C tox: 84%; FH mod: -7%

How did Cc1ccc(CCNC(=O)c2ccc3[nH]c(C)c(C)c3c2)cc1 do in these assays?
DRV1 agonist: 2; p53null 32C kill: -7%; p53null 39C tox: -2%; FH mod: 35µM*

How did Cc1ccccc1NS(=O)(=O)c1ccc2[nH]cc(C(=O)NC(C)c3ccccc3)c(=O)c2c1 (stereo unspecified) do in these assays?
DRV1 agonist: -25; p53null 32C kill: 10%; p53null 39C tox: 16%; FH mod: 40µM*

Results for CCCN(CCC)CCCNC(=O)c1cnn(-c2ccc(F)cc2)c1-n1cccc1 ?
DRV1 agonist: 8; p53null 32C kill: 5%; p53null 39C tox: -14%; FH mod: -2%

What do the screens show for `CCOc1ccc(S(=O)(=O)Nc2ccc3oc(C)c(C(=O)OC(C)C)c3c2)cc1`?
DRV1 agonist: 87*; p53null 32C kill: 84%; p53null 39C tox: 2%; FH mod: inconclusive

Results for CC(=O)N[C@@H](CC(=O)O)C(=O)N[C@@H](CCC(=O)O)C(=O)N[C@H](C(=O)N[C@@H](CC(=O)O)C(=O)Nc1ccc2c(C)cc(=O)oc2c1)C(C)C ?
FH mod: 20µM*

How did N[C@@H]1c2cccnc2[C@H](OC(=O)N2CCC(n3c(=O)[nH]c4ncccc43)CC2)CC[C@H]1c1cccc(F)c1F do in these assays?
FH mod: 0%

How did Cc1ccc(/C=C/c2onc(C)c2S(=O)(=O)N2CCC(C(=O)NCc3ccco3)CC2)cc1 do in these assays?
DRV1 agonist: 88*; p53null 32C kill: -2%; p53null 39C tox: 0%; FH mod: -4%

How did O=C(Cn1c(=O)oc2cc(S(=O)(=O)NCc3ccccc3)ccc21)Nc1cccc(F)c1 do in these assays?
DRV1 agonist: 67*; p53null 32C kill: -1%; p53null 39C tox: 3%; FH mod: 0%

What do the screens show for `Clc1ccc(CSc2nc3ncccc3[nH]2)cc1`?
DRV1 agonist: 14; p53null 32C kill: 10µM*; p53null 39C tox: inconclusive; FH mod: 1%

Results for CC(=O)OC1CCC2(C)C(CCC3(C)C2CC=C2C4C(C)C(C)CCC4(C)CCC23C)C1(C)C(=O)O (stereo unspecified) ?
FH mod: -24%[53.3 µM]

How did Cc1ccc(N(C)S(=O)(=O)c2nnc(NC(=O)c3ccco3)s2)cc1 do in these assays?
DRV1 agonist: 7; p53null 32C kill: -3%; p53null 39C tox: -2%; FH mod: -5%

Results for COC1C=C([C@@H]2CC=C3[C@@]4(C)C(CC[C@]32C)[C@@]2(C)C=CC(=O)C(C)(C)C2C[C@H]4OC(C)=O)C(=O)O1 (stereo partly specified) ?
FH mod: 0%[53.3 µM]

What do the screens show for `CCCN(C(=O)c1cc2c(s1)-c1c(C)cccc1OC2)c1ccc(OCC)cc1`?
DRV1 agonist: 5; p53null 32C kill: inconclusive; p53null 39C tox: 3%; FH mod: -12%

How did COc1ccc(-c2cc(C(F)(F)F)nc(SCC(=O)NCCc3ccccc3)n2)cc1 do in these assays?
DRV1 agonist: 14; p53null 32C kill: -1%; p53null 39C tox: -3%; FH mod: 3%

How did CC(C)C1NC(=O)CNC(=O)C2CCCN2C(=O)C(Cc2c[nH]c3ccccc23)NC(=O)CNC(=O)C(Cc2ccc(O)cc2)NC(=O)CNC1=O (stereo unspecified) do in these assays?
FH mod: 1%[20.6 µM]

Results for CCn1cc2nc(SCc3cccc(C(F)(F)F)c3)n(CCc3ccccc3)c(=O)c2n1 ?
DRV1 agonist: -22; p53null 32C kill: 18%; p53null 39C tox: 17%; FH mod: 32µM*

What do the screens show for `Cc1cccc(CCNC(=O)c2cc3ccccn3n2)c1`?
DRV1 agonist: 101*; p53null 32C kill: -16%; p53null 39C tox: -13%

How did CC(C)(O)C(O)C(=O)OCc1ccc(O[C@@H]2O[C@H](CO)[C@@H](O)[C@H](O)[C@H]2O)cc1 (stereo partly specified) do in these assays?
FH mod: -3%[53.3 µM]

Results for Cc1ccc(-n2ncc3c(N(CCO)Cc4ccccc4)ncnc32)cc1 ?
DRV1 agonist: -6; p53null 32C kill: -24%; p53null 39C tox: 12%; FH mod: -11%

How did COC(=O)c1ccc(C2Nc3c(C)cc(C)cc3C3C=CCC32)cc1 (stereo unspecified) do in these assays?
DRV1 agonist: 79*; p53null 32C kill: -14%; p53null 39C tox: -7%; FH mod: -2%

Results for Cc1ccc(C(=O)Nc2nnc(S(=O)(=O)N(C)Cc3ccco3)s2)cc1 ?
DRV1 agonist: 1; p53null 32C kill: -10%; p53null 39C tox: inconclusive; FH mod: 8%

What do the screens show for `CCCCn1c(-c2ccccc2)nc(-c2ccccc2)c1CN(Cc1ccc2c(c1)OCO2)Cc1ccc2c(c1)OCO2`?
FH mod: -2%

How did Cc1ccc(S(=O)(=O)N(CC(O)Cn2c3ccccc3c3ccccc32)c2cccc(C(N)=O)c2)cc1 (stereo unspecified) do in these assays?
DRV1 agonist: 86*; p53null 32C kill: 14%; p53null 39C tox: inconclusive; FH mod: inconclusive
